# Assay outcomes (PubChem BioAssay)
# ABCB6 inh 2: blocks the human ABCB6 transporter. fluorescence ratio to DMSO, % at 10 µM. K562-ABCB6 porphyrin accumulation, flow cytometry, 1 h; hits give low values. 360,000 tested, 0.19% active. Q9NP58;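 active means fluorescence ratio to DMSO below 75%, the collection mean minus 3 SD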;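 further: signal is porphyrin accumulated inside mitochondria; 100% equals median channel fluorescence of DMSO control wells; lower ratio means ABCB6 inhibition with less porphyrin fluorescence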
# GSIS activator: GLuc luminescence reporter in INS-1E cells, primary screen for activators of glucose-dependent secretion of insulin. INS-1E GLuc reporter insulin secretion, 2-3 h. activation, % at 16.6 µM. 370,000 tested, 0.61% active;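 active means lowest replicate activation of at least 40%, so every replicate reaches that level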;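 further: 0% = median of neutral control wells and 100% = median of IBMX positive control wells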
# NRP1-CendR mod: alters CendR peptide binding to human NRP-1; O14786; inhibition, % at 25 µM; FAM-RPARPAR peptide binding to NRP-1, fluorescence polarization; 360,000 tested, 0.85% active; AID 602438;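 active means inhibition or corrected inhibition above about 18%, plus a signal ratio from 0.5 to 1.5, limit read from the data, passing the limit was not always enough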
# ARNT-TACC3 inh: ARNT/TACC3 interaction disruption; AlphaScreen His-ARNT PAS-B/GST-TACC3 binding, luminescence; TACC3 fragment carries E629A point mutation; inhibition, % at 9.99 µM; 390,000 tested, 0.66% active; AID 623870;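 active means mean inhibition of replicates at least 50% and at least half of replicates each reaching 50%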;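 further: 0% = complete ARNT plus TACC3 wells and 100% = ARNT alone without TACC3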
# hiPSC survival: enhancers of human iPSC single-cell survival; hiPSC single-cell survival, ATPlite luminescence; 100% = ROCK inhibitor wells, 0% = DMSO; survival enhancement, % at 20 µM; 360,000 tested, 0.044% active; AID 602274; in the data active means survival enhancement above about 18%;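 further: cells exposed to compounds for 16 hours before the ATP read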
# Starred values were filed as active, the others as inactive; / = no result given. This is a sample that favours compounds with a hit; in the whole collection about 1.8% have one here.
SMILES,ABCB6 inh 2,GSIS activator,NRP1-CendR mod,ARNT-TACC3 inh,hiPSC survival
COc1ccc(CCNC(=O)C(C)Sc2ccc(C)cc2)cc1OC (centres undefined),93,53*,-2,0,3
NC(=O)CC(NC(=O)c1ccccc1)C(=O)O (centres undefined),98,4,10,-2,20*
CS(=O)(=O)N1CC2(C1)[C@@H](c1ccccc1)[C@@H](CO)N2C(=O)C1CCC1,/,8,/,/,/
C=CCNC(=S)NNC(=O)c1cccn(Cc2cccc(Cl)c2)c1=O,98,/,4,/,-1
OCc1nnc2c3ccccc3c(-c3ccccc3)nn12,99,41*,1,8,-4
COc1cc2c(cc1OC)/C(=C/C(=O)OCc1ccccc1)OC2,/,8,-5,/,/
CC(C)(C)NC(=O)NC(=O)CSc1cccc(C(F)(F)F)c1,96,-22,-2,-6,-1
O=C(N/N=C/c1ccco1)c1cc(-c2ccc3ccccc3c2)n[nH]1,113,83*,-10,7,-1
CCn1c(O)c(/C=C2\C=NN=C2c2ccccc2)sc1=S,98,-5,2,-3,0
Cc1cc(C(=O)Nc2cccc3c2O[C@H](CN(C)S(C)(=O)=O)[C@@H](C)CN([C@H](C)CO)C3=O)n(C)n1,/,2,/,-8,/
CCCNC(=O)N[C@@H]1CC[C@@H](CC(=O)NC2CCCCC2)O[C@@H]1CO,/,-2,/,-4,/
COc1ccc(NC(=O)N(C)C[C@H]2OCCCC[C@@H](C)Oc3ccc(NS(C)(=O)=O)cc3C(=O)N([C@@H](C)CO)C[C@H]2C)cc1,/,7,/,-4,/
Cc1cnc(C(=O)OCC(=O)N2CCC(C)CC2)cn1,93,11,23*,/,-2
CCCNC(=O)N1CC(=O)N2[C@H](CO)[C@@H](c3ccc(C#CCC4CCCC4)cc3)[C@@H]2C1,/,-18,/,/,/
O=C(CSc1nnc(-c2cccnc2)o1)Nc1ccc(F)cc1,100,-14,8,/,-1
O=C(NCC1OCCc2ccccc21)c1ccc(NC(=O)c2cccc(Br)c2)cc1 (centres undefined),102,253*,0,0,2
C[C@@H]1CN([C@@H](C)CO)C(=O)Cc2cc(NC(=O)Nc3cccc4ccccc34)ccc2O[C@H]1CN(C)S(C)(=O)=O,/,8,/,/,/
C[C@H]1CN([C@@H](C)CO)C(=O)c2cccc(NC(=O)CCCCCC(=O)Nc3ccccc3N)c2O[C@H]1CN(C)C(=O)Nc1ccc(C(F)(F)F)cc1,/,9,/,/,/
COc1cc(CN(CC2CCCO2)C(=O)c2cccs2)cc(OC)c1OC (centres undefined),94,1,26*,-3,0
CCN(CC)CCCN1C=C2C(=O)C(C)(OC(=O)C3CCCC3)C(=O)C(c3ccccc3)=C2C=C1CCCC(=O)OC (centres undefined),96,9,36*,2,-1
COc1cccc(/C=N/NC(=O)CNC(=O)c2ccco2)c1O,99,9,-14,36*,-1
COCCN1C=C2C(=O)C(C)(OC(=O)C3CCCC3)C(=O)C(c3ccccc3)=C2C=C1CCCC(=O)OC (centres undefined),98,2,26*,-1,-3
COC(=O)[C@]1(Cc2ccccc2)N[C@H](CN(C)C(=O)Nc2ccc(C)cc2)[C@@H]2C(=O)N(C)C(=O)[C@@H]21,98,65*,4,3,2
COc1cccc(S(=O)(=O)N2C[C@@H]3N[C@H](C2)C3c2ccc(-c3ccc(C(=O)N(C)C)cc3)cc2)c1 (some centres undefined),/,1,/,/,/
CCCCCCn1c(O)c(/C=C2\C=NN=C2c2ccccc2)sc1=S,97,164*,6,2,-1
SMILES,ABCB6 inh 2,GSIS activator,NRP1-CendR mod,ARNT-TACC3 inh,hiPSC survival
NC(=O)C1CCN(C(=O)C2(NC(=O)Nc3cccc(F)c3)CCCCC2)CC1,101,16,-3,-8,0
CC1Cc2ccccc2N1C(=S)NC(=O)c1ccc(Cl)cc1Cl (centres undefined),104,-5,4,-2,-1
COc1cccc(CNc2nc3cc(-c4cscc4C)sc3c(=O)n2C)c1,100,-5,0,/,-4
CCN(C(=S)Nc1cccnc1)c1cccc2ccccc12,105,-7,6,51*,-2
COc1cccc2c1-c1c(O)cccc1C2=O,88,15,-3,9,-1
CC(C)NC(=O)Nc1ccc2c(c1)C(=O)N([C@@H](C)CO)C[C@@H](C)[C@@H](CN(C)C(=O)NC(C)C)OCCCC[C@H](C)O2,/,25,/,-10,/
Fc1cnc(N2CCOCC2)nc1N1CCOCC1,99,5,21*,0,-2
COc1cccc(NC(=O)N2CC(=O)N3[C@H](CO)[C@H](c4ccc(C5=CCCC5)cc4)[C@@H]3C2)c1,/,4,/,/,/
CN1CCN(c2nc(-c3ccccn3)nc3ccccc23)CC1,103,/,8,67*,-2
O=C(Nc1cccc(NC(=O)c2cccs2)c1)c1ccc(Br)o1,90,-5,9,-5,0
O=C(c1cc(-c2ccccc2)on1)N1CCN(c2ccccc2)CC1,106,-6,11,-9,0
Cc1ccc2nc(SCc3nnc(-c4ccccc4Br)o3)[nH]c2c1,110,/,33*,-1,1
CO[C@H]1CN(C)C(=O)c2cc(NS(=O)(=O)c3ccc(Cl)cc3)ccc2OC[C@H](C)N(C)C[C@@H]1C,/,1,/,-3,/
O=C(O)Cn1ncn(-c2ccc(OC(F)(F)F)cc2)c1=O,100,19,26*,/,0
COc1cc(OC)cc(C(=O)NC(=S)NNC(=O)c2cnccn2)c1,100,15,2,66*,2
COc1cc(OC)c(C(=O)OCC(=O)Nc2nnc(-c3ccccc3)o2)cc1OC,98,2,-2,85*,0
Cc1cc(C)cc(Cn2c3ccc(NC(=S)NCc4ccccc4F)cc3c(=O)n2C)c1,97,56*,-11,/,-3
O=C(C(O)c1ccc(Br)cc1)N1CCC(Nc2ccc3[nH]ncc3c2)CC1 (centres undefined),99,-5,-2,/,111*
CCOc1ccc(/C=C/C(=O)c2ccc(-c3ccccc3)cc2)cc1,76,47*,8,-7,-2
CN(C)NC(=S)Nc1ccc2nc(-c3ccccn3)c(-c3ccccn3)nc2c1,90,/,17,73*,1
O=C(C[C@H]1CC[C@@H](NC(=O)Nc2cc(F)ccc2F)[C@H](CO)O1)Nc1ccccc1,/,21,/,2,/
